C diff growth: C. difficile growth inhibition; Clostridium difficile clinical isolate growth, OD600, 24 h; stronger effect = lower value; AID 1259249; growth activity, negative = inhibition, % at 16 µg/mL (by protocol); actives 0.25% (n = 86,000);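 active means mean growth activity at or below -80% and every replicate also at or below -80%; inconclusive means mean at or below -80% but some replicate above -80%; inactive means mean growth activity above -80%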;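 further: 0% = DMSO wells and -100% = levofloxacin 16 µg/mL wells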
Pf Dd2 inh: P. falciparum Dd2 growth inhibition; SYBR Green, 72 h; stronger effect = lower value; activity change, % at 10 µM; actives 2.3% (n = 94,000); in the data active means activity change below about -80%; inconclusive means no clear call, values can overlap the other calls
T cruzi growth-1: inhibitors of T. cruzi proliferation | T. cruzi beta-gal in NIH3T3, GalScreen luminescence, 90 h | inhibition, % at 8.34 µM | actives 5.9% (n = 77,000);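 active means mean inhibition above about 93%, with at least 55% of replicates each passing it, limit read from the data, passing the limit was not always enough; inconclusive means only one of those two conditions holds; inactive means neither condition holds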
T cruzi growth-2: inhibitors of T. cruzi proliferation. shares compounds with T cruzi growth-1. T. cruzi beta-gal in NIH3T3, GalScreen luminescence, 90 h. inhibition, % at 8.35 µM. actives 72% (n = 5,600);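 active means mean replicate inhibition above about 95% and at least 55% of replicates individually reaching it, limit read from the data; inconclusive means only one of the two criteria is met; inactive means neither criterion is met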
T cruzi growth-3: Trypanosoma cruzi proliferation inhibition. shares compounds with T cruzi growth-1. T. cruzi beta-gal in NIH3T3, GalScreen luminescence, 90 h. inhibition, % at 2.09 µM. actives 21% (n = 5,600). AID 651740;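 active means mean inhibition above about 95%, with at least 55% of replicates also reaching it, limit read from the data; inconclusive means meets just one of the two conditions; inactive means meets neither condition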;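 further: plate controls were neutral control median for no effect and positive control median for full effect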
NIH3T3 tox: cytotoxicity in mouse NIH/3T3 fibroblasts | AID 651742 | actives 14% (n = 5,600) | cytotoxicity (signal decrease), % at 8.35 µM | NIH/3T3 viability, CellTiter-Glo ATP luminescence, 90 h | shares compounds with T cruzi growth-1;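 active means mean signal decrease across replicates above about 35% based on untreated-well scatter, with enough replicates individually passing, limit read from the data; inconclusive means no rule stated though some were filed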;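 further: 0% = median of neutral control wells and 100% = median of positive control wells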
NIH3T3 tox 2: NIH/3T3 (mouse) viability loss. shares compounds with T cruzi growth-1. NIH/3T3 viability, CellTiter-Glo ATP luminescence, 90 h. inhibition, % at 24.9 µM. actives 56% (n = 5,600). AID 651744;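 active means mean loss of cell viability signal at or above a set limit, and enough replicates individually reaching it; inconclusive means meets only the mean limit or only the replicate share; inactive means meets neither condition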;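 further: 0% = median of neutral control wells and 100% = median of positive control wells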
Active calls of the source: *. Shown are actives, neighbours in structure and some others; about 6.7% of the full set was active somewhere.

Screening O=C(C[C@@H]1C[C@@H]2c3cc(NC(=O)C4CCOCC4)ccc3O[C@@H]2[C@@H](CO)O1)NCc1ccc(Oc2ccccc2)cc1 returned Pf Dd2 inh -29.8 and T cruzi growth-1 30.7.
For C[C@@H]1CCCCO[C@@H](CN(C)C(=O)Nc2cccc3ccccc23)[C@H](C)CN([C@H](C)CO)C(=O)c2cc(N(C)C)ccc2O1 the results were C diff growth -2.8, Pf Dd2 inh -36.1, T cruzi growth-1 101.7*, T cruzi growth-2 97.5*, T cruzi growth-3 72.5, NIH3T3 tox -34.5 and NIH3T3 tox 2 0.0.
O=C(C[C@H]1C[C@@H]2c3cc(NC(=O)Nc4ccc(C(F)(F)F)cc4)ccc3O[C@@H]2[C@@H](CO)O1)NCc1ccc(Cl)cc1 was read as Pf Dd2 inh -53.9 and T cruzi growth-1 -13.9.
`CN1c2ccc(-c3cccc(F)c3)cc2[C@H]2[C@H](CCN2C(=O)c2ccc3c(c2)OCO3)[C@H]1CO` gave C diff growth -27.2, Pf Dd2 inh 5.2 and T cruzi growth-1 36.1.
For C[C@H](CO)N1C[C@H](C)[C@@H](CN(C)S(=O)(=O)c2cccs2)Oc2ccc(NC(=O)CCCN(C)C)cc2C1=O the results were Pf Dd2 inh -3.4 and T cruzi growth-1 -19.5.
For C[C@@H]1CN([C@H](C)CO)C(=O)c2cc(NS(=O)(=O)c3ccc(Cl)cc3)ccc2O[C@@H](C)CCCCO[C@H]1CN(C)S(=O)(=O)c1ccc(F)cc1 the results were C diff growth -6.3, Pf Dd2 inh -52.8, T cruzi growth-1 103.3*, T cruzi growth-2 100.5*, T cruzi growth-3 110.0*, NIH3T3 tox 8.4 and NIH3T3 tox 2 -8.8.
For O=C(C[C@@H]1C=C[C@H](NC(=O)c2ccccn2)[C@@H](CO)O1)NCc1cccc(F)c1 the results were C diff growth 1.1, Pf Dd2 inh -16.7 and T cruzi growth-1 -5.1.
`C[C@H](CO)N1C[C@H](C)[C@@H](CN(C)C(=O)Nc2ccc3c(c2)OCO3)Oc2cc(C3=CCCC3)ccc2S1(=O)=O` gave C diff growth -4.4, Pf Dd2 inh -46.7, T cruzi growth-1 113.9*, T cruzi growth-2 96.1*, T cruzi growth-3 44.9, NIH3T3 tox -1.2 and NIH3T3 tox 2 17.2.
Screening COCC(=O)N1C[C@H](C)[C@@H](OC)CN(C)C(=O)c2ccc(NC(=O)c3ccc(OC)cc3)cc2OC[C@H]1C returned Pf Dd2 inh -7.0 and T cruzi growth-1 27.0.
For C[C@@H]1CN([C@H](C)CO)C(=O)c2cccc(NC(=O)c3nc4ccccc4s3)c2O[C@H]1CN(C)Cc1ccc(-c2ccccc2)cc1 the results were C diff growth 0.3, Pf Dd2 inh -39.8 and T cruzi growth-1 16.0.
CCCC#Cc1ccc2c(c1)O[C@H](CN(C)C(=O)c1ccccc1F)[C@@H](C)CN([C@H](C)CO)S2(=O)=O was read as C diff growth 18.2, Pf Dd2 inh -78.2, T cruzi growth-1 111.0*, T cruzi growth-2 110.2*, T cruzi growth-3 84.2, NIH3T3 tox -18.5 and NIH3T3 tox 2 8.4.
For CCS(=O)(=O)N1CC(=O)N2[C@@H](CO)[C@H](c3ccc(-c4cccc(F)c4)cc3)[C@@H]2C1 the results were C diff growth 17.1 and Pf Dd2 inh -6.4.
Screening C[C@H]1CN([C@@H](C)CO)S(=O)(=O)c2ccc(C#Cc3cccnc3)cc2O[C@H]1CN(C)C returned C diff growth -3.4, Pf Dd2 inh -9.0 and T cruzi growth-1 -63.3.
Screening CN1CCN(C(=O)C[C@H]2CC[C@@H]3[C@@H](COc4ccc(NC(=O)C5CCCCC5)cc4C(=O)N3C)O2)CC1 returned C diff growth 12.4, Pf Dd2 inh -0.7 and T cruzi growth-1 -41.1.
`C[C@@H]1CCCCO[C@@H](CN(C)Cc2ccc(Cl)c(Cl)c2)[C@@H](C)CN([C@@H](C)CO)C(=O)c2cc(NC(=O)Nc3cccc4ccccc34)ccc2O1` gave C diff growth 8.4, Pf Dd2 inh -31.6, T cruzi growth-1 124.2*, T cruzi growth-2 96.2*, T cruzi growth-3 103.5*, NIH3T3 tox -2.8 and NIH3T3 tox 2 -2.0.
For C/C=C/c1ccc2c(c1)O[C@@H](CN(C)Cc1ccccc1F)[C@H](C)CN([C@@H](C)CO)S2(=O)=O the results were C diff growth 21.7, Pf Dd2 inh -21.9, T cruzi growth-1 115.8*, T cruzi growth-2 95.8*, T cruzi growth-3 90.1, NIH3T3 tox 56.9* and NIH3T3 tox 2 104.7*.
Screening CN(C)C(=O)c1ccc(-c2ccc([C@H]3[C@@H](CO)N4CCCCN(CCC(F)(F)F)C[C@H]34)cc2)cc1 returned C diff growth 1.6, Pf Dd2 inh -24.0, T cruzi growth-1 100.9*, T cruzi growth-2 100.0*, T cruzi growth-3 88.6, NIH3T3 tox -9.3 and NIH3T3 tox 2 -4.8.
Screening C[C@H]1CN([C@@H](C)CO)C(=O)CCCn2cc(nn2)CO[C@H]1CN(C)C(=O)Nc1ccccc1 returned Pf Dd2 inh -8.1 and T cruzi growth-1 46.7.
`CCC(=O)N(C)C[C@@H]1Oc2cc(C#CCC3CCCC3)ccc2S(=O)(=O)N([C@@H](C)CO)C[C@@H]1C` gave C diff growth -17.6, Pf Dd2 inh -56.5, T cruzi growth-1 97.3*, T cruzi growth-2 inconclusive, T cruzi growth-3 87.7, NIH3T3 tox 19.0 and NIH3T3 tox 2 104.3*.
C[C@H]1CN([C@@H](C)CO)C(=O)c2cccc(NC(=O)CCCCCC(=O)Nc3ccccc3N)c2O[C@@H]1CN(C)C(=O)Nc1ccc(F)cc1 was read as C diff growth -6.8 and Pf Dd2 inh -49.2.
For O=C(C[C@@H]1C[C@@H]2c3cc(NC(=O)Cc4ccncc4)ccc3O[C@@H]2[C@H](CO)O1)NCc1ccccc1 the results were Pf Dd2 inh -39.1 and T cruzi growth-1 -2.2.
Screening COc1ccccc1-c1ccc2c(c1)O[C@H](CN(C)S(=O)(=O)c1ccccc1)[C@@H](C)CN([C@H](C)CO)S2(=O)=O returned C diff growth 4.6, Pf Dd2 inh -64.6 and T cruzi growth-1 85.7.
For C[C@H](CO)N1C[C@H](C)[C@H](CN(C)S(=O)(=O)c2ccc(F)cc2)Oc2ccc(NC(=O)Nc3ccc4c(c3)OCO4)cc2CC1=O the results were C diff growth 7.4, Pf Dd2 inh -12.1 and T cruzi growth-1 17.3.
`CCCC#Cc1cnc2c(c1)C(=O)N([C@H](C)CO)C[C@H](C)[C@@H](CN(C)C)O2` gave C diff growth -0.6, Pf Dd2 inh -27.8 and T cruzi growth-1 -34.0.
`O=C(C[C@@H]1CC[C@@H]2[C@H](COC[C@H](O)CN2S(=O)(=O)c2cccc(Cl)c2)O1)Nc1ccc(-c2ccccc2)cc1` gave C diff growth 15.1, Pf Dd2 inh -35.0, T cruzi growth-1 110.3*, T cruzi growth-2 93.2, T cruzi growth-3 111.3*, NIH3T3 tox 36.4* and NIH3T3 tox 2 75.4*.
